Shiga inhibitor = A qHTS for Small Molecule Inhibitors of Shiga Toxin. hit rate 9.2% among 290,000. AID 2315, 2010. Vero cells, Shiga toxin protein synthesis inhibition reporter. inhibition, % at 38.7 µM; in the data active means inhibition mostly above about 28%, no sharp cut-off; inactive means mostly below about 43%; further: 0% is about no effect
HCV inhibitor = qHTS Assay for Inhibitors of Hepatitis C Virus (HCV). Huh7.5.1 HCVcc-Cre infection, luciferase reporter, 44 h. Potency, µM (highest dose often 41.8 µM), without a hit: at the highest dose activity change, negative = inhibition, most hits filed as inhibitors. hit rate 3.4% among 340,000; further: potency means the concentration at half of the fitted maximal effect; on the % scale 0 is the no-effect control and ±100 the full control effect
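A cell-based infection assay in which seeded cells (1,000 per well) receive test compound after 4 h, are inoculated with HCVcc-Cre at approximately 0.5 moi, and are incubated 44 h before luminescence detection.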
Pf growth 96h = Primary qHTS for delayed death inhibitors of the malarial parasite plastid, 96 hour incubation; P. falciparum luciferase reporter growth, 96 h; Potency, µM (series often up to 28.7 µM), for the others: at the top dose activity change, negative = inhibition, actives largely listed as inhibitors; hit rate 6.9% among 320,000; AID 504834, 2011; further: potency means the concentration at half of the fitted maximal effect; on the % scale 0 is the no-effect control and ±100 the full control effect
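Infected RBCs, 2% Hct / 0.05% parasitemia final; luciferase-reporter P. falciparum; cpd 96 h, 37 C, 5% CO2; luciferase detection reagent; luminescence.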
Pf growth 48h = Primary qHTS for delayed death inhibitors of the malarial parasite plastid, 48 hour incubation; P. falciparum luciferase growth in erythrocytes, 48 h; Potency, µM (doses to about 28.7 µM), for inactives: at the highest dose activity change, negative = inhibition, most hits filed as inhibitors; hit rate 5.9% among 310,000; AID 504832, 2011; further: potency means the concentration at half of the fitted maximal effect; on the % scale 0 is the no-effect control and ±100 the full control effect
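Read-out is firefly luciferase luminescence from an integrated reporter in P. falciparum, so falling signal marks reduced parasite growth. Infected erythrocytes were at 2% hematocrit and 0.1% parasitemia (final) in Albumax-supplemented RPMI 1640.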
HCMV antiviral = qHTS Assay for inhibitors of the human cytomegalovirus (HCMV); HFF cells, HCMV-luciferase reporter, 72 h; hits give low values; activity change, negative = inhibition, % at 57.5 µM; hit rate 4.5% among 410,000; in the data active means activity change below about -60%; inconclusive means no clear call, values can overlap the other calls; inactive means above about -39%; further: on the % scale 0 is the no-effect control and ±100 the full control effect
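Compounds were evaluated in HFFs infected with an HCMV luciferase reporter virus (MOI 1 PFU/cell). Luciferase in lysates collected 72 h post infection served as the replication measure.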
Cycloheximide cs = Cycloheximide Counterscreen for Small Molecule Inhibitors of Shiga Toxin; AID 2314, 2010; hit rate 12% among 300,000; max response, %; cell reporter, cycloheximide protein synthesis inhibition counterscreen; in the data active means max response mostly above about 13%, no sharp cut-off; inactive means mostly below about 14%; further: read at 38.3 µM for the half of the compounds with a filed dose; 0% is about no effect
* marks the source's active call; other numbers are inactive results; i = inactive; ? = inconclusive; · = no result shown; + = active, no number; [ ] = dose if it differs, or a comment. Only some compounds are listed: those with a hit (about 21% of all), similar ones and a draw of the others. Unless noted, the call rests on the fitted dose curve; in most records, active means well fitted inhibition curve with a large enough effect; inconclusive means small, poorly fitted or top-dose-only effect, or another doubt; inactive means no such curve, though single readings can be large or run the other way.

SMILES	Shiga inhibitor	HCV inhibitor	Pf growth 96h	Pf growth 48h	HCMV antiviral	Cycloheximide cs
CCn1cc(C(=O)NCCCN2CCC(C)CC2)c(=O)c2cc(S(=O)(=O)N3CCOCC3)ccc21	-14	-2%	?	?	-37	-2
COc1ccc(OC)c(N/C=C/C(=O)c2ccc(OC)c(OC)c2)c1	55	9%	?	?	-27	15*
CCn1c(COc2cccc(OC)c2)nnc1SCC(=O)NC1CCCC1	-9	-6%	?	-27%	0	36*
Cc1ccc(C(=O)c2cn(Cc3cccc(Cl)c3)c3nc(C)ccc3c2=O)cc1	·	·	·	·	-8	·
CSc1ccc(-c2nc3c(C)cccn3c2Nc2ccc3c(c2)OCCO3)cc1	·	·	·	·	-18	·
COc1cc(-c2ccccc2)nc2ccccc12	20	?	-14%	-22%	-10	4
O=C(NCc1ccncc1)c1nc(-c2ccc(C(F)(F)F)cc2)no1	-6	?	i	13%	-79*	-5
O=C(c1ccoc1)N1CCC2(CC1)Oc1ccc(F)cc1C(=O)C21CC(c2ccccc2)=NO1 (centres undefined)	-9	12%	12µM*	?	-8	1
CC(C)CCCCCCCCc1cccc(O)c1C(=O)O	·	·	·	·	8	·
COc1ccc(CCNC(=O)Cn2c(=O)c3sccc3n(CC(=O)Nc3cccc(C(F)(F)F)c3)c2=O)cc1OC	·	·	·	·	-3	·
COCCn1c(C)cc(C(=O)CN2CCCCC2)c1C	20	-4%	14%	-7%	-14	13
Cc1ccc(NC(=S)NNC(=S)NC2CCCCC2)cc1	35	12%	-4%	0%	-14	-7
CCc1nn(CC(=O)NCCc2ccc(Cl)cc2)c(=O)c2cc3c(OC)cccc3n12	·	·	·	·	52	·
COc1ccc(C2CC(c3ccccc3)=NN2C(=O)CN2N=NC3C(=O)N(c4cccc(F)c4)C(=O)C32)cc1 (centres undefined)	-9	7%	?	-14%	-33	11*
COc1ccc(C2Nc3ccccc3C(=O)N2Cc2ccccc2)cc1CSc1ccccn1 (centres undefined)	-19	-25%	?	?	-14	-4
O=C(COc1ccc(Cl)cc1Br)Nc1ccccc1N1CCCC1	·	?	?	?	-15	·
O=C(NNC(=S)Nc1ccccc1C(F)(F)F)c1cccnc1	11	10%	-58%[5.75 µM]	22%	0	10*
COC(=O)C1CCN(C(=O)COc2ccc(N(C)S(=O)(=O)c3ccc(C)cc3)cc2)CC1	·	9%	?	13µM*	6	·
COc1cc(OC)c(NS(=O)(=O)c2ccc3c(c2)CCCN3C(C)=O)cc1Cl	·	·	·	·	-34	·
O=C(c1ccc(-n2cncn2)c([N+](=O)[O-])c1)N1CCN(S(=O)(=O)c2ccc(Cl)cc2)CC1	-10	3%	4.7µM*	?	-22	1
O=C(CCNS(=O)(=O)c1ccc2c(c1)CCN2C(=O)C1CC1)N1CCN(c2cccc(C(F)(F)F)c2)CC1	·	·	·	·	-60*	·
CSc1nnc(NC(=O)c2nc(S(=O)(=O)Cc3ccccc3)ncc2Cl)s1	68*	13µM*	-25%	-7%	-102*	54*
Cc1ccc2nc(-c3ccc(NC(=S)NC(=O)CC(C)C)cc3)sc2c1	+	0%	·	117%	131	34*
CC(C)N(C(=S)Nc1ccc(S(=O)(=O)N2CCOCC2)cc1)c1ccccc1	·	22%	·	·	-31	·
COC(=O)CNC(=O)C1Cc2ccccc2CN1S(=O)(=O)c1cccs1 (centres undefined)	1	11%	6%	10%	0	0
SMILES	Shiga inhibitor	HCV inhibitor	Pf growth 96h	Pf growth 48h	HCMV antiviral	Cycloheximide cs
CCOc1cccc(/C=C(\C#N)C(=O)NC2CC2)c1	·	6%	·	·	45	·
CCOc1ccc(NC(=O)C2=NN(c3ccccc3)C(=O)CC2)cc1S(=O)(=O)N1CCCCC1	·	11%	?	12µM*	-9	·
CC(=O)c1cn(CC(=O)Nc2c(C)cccc2C)c2ccccc12	-8	5.6µM*	45%	8%	-75*	6
CCC(=O)N1CCN(c2cc(N3CCCC3)c(F)cc2[N+](=O)[O-])CC1	·	-1%	·	·	?	·
CC1(C(=O)OCC(=O)Nc2ccc(Cl)cn2)CC1(Cl)Cl (centres undefined)	·	2%	·	·	-20	·
COc1ccc(CCNC(=O)c2nnn(-c3cc(C)cc(C)c3)c2N)cc1OC	-4	?	3.7µM*	?	-23	-3
Oc1ccccc1-c1csc(-c2ccccc2)n1	159*	?	-10%	443%	161	75*
Cc1ccc(S(=O)(=O)N2CCN(C(=O)Cc3ccc(S(=O)(=O)N4CCOCC4)s3)CC2)cc1	-3	3%	12µM*	?	-2	-2
O=C(Nc1cccc(Oc2ccc3c(c2)C(=O)NC3=O)c1)c1ccco1	-1	24%	·	6%	6	-1
O=C(N=c1nc2ccccn2s1)c1ccccc1	152*	·	7%	256%	49	41*
CCOc1ccc(OCCC(=O)N(CCC(C)C)c2c(N)n(Cc3ccccc3)c(=O)[nH]c2=O)cc1	·	-4%	14%	10µM*	-29	·
N#Cc1c(N2CCOCC2)nsc1-c1ccc(C(F)(F)F)cc1	43	?	48%	87%	-30	29*
CC(NC(=O)COC(=O)CNC(=O)C1CCCCC1)c1ccccc1 (centres undefined)	·	3%	-5%	-7%	0	·
O=S(=O)(c1ccc(Br)cc1)N1CCN=C1SCc1cccnc1	-11	14%	18%	-3%	-69*	-9
CC(=O)Nc1ccc(S(=O)(=O)N2CCN(c3ccc(C(C)=O)cc3)CC2)cc1	·	·	·	·	-17	·
Cc1cccc(NS(=O)(=O)c2ccc3c(c2)OCC(C(=O)N2CCCC2)O3)c1C (centres undefined)	·	·	·	·	-9	·
Cc1ccccc1Cn1cc(NC(=O)c2noc(C(C)C)c2[N+](=O)[O-])cn1	3	-4%	?	?	14	0
COCCn1c(C)cc(C(=O)COC(=O)C23CC4CC(CC(O)(C4)C2)C3)c1C	57*	12%	142%	145%	71	38*
c1ccc(NN(Cc2cnccn2)c2ccccc2)cc1	·	·	·	·	-24	·
CCN1CCN(c2nc3ccccc3s2)CC1	77*	0%	i	105%	122	33*
Cc1ccc2nc(NNC(=O)c3ccc(S(=O)(=O)N4CCc5ccccc5C4)cc3)sc2c1	19	2.5µM*	2.9µM*	1.9µM*	-99*	8
COc1ccc(S(=O)(=O)Nc2cc3[nH]c(=O)oc3cc2C)cc1	-8	-21%	8.3µM*	17%	?	1
Cc1ccc(/C=C/c2onc(C)c2S(=O)(=O)N2CCC(C(=O)NCc3ccc(N(C)C)cc3)CC2)cc1	·	·	·	·	-31	·
